Measurements published in PubChem BioAssay (EPA / NIEHS).
Active and inactive are the calls of the source. Rule for the calls: active = hit-call score of the fitted dose curve at least 0.9, where 1 is the maximum; inactive = score below 0.9.

Columns and labels:
[1] = target: Bile acid receptor (Homo sapiens) (UniProt Q96RI1); assay: ATG_IR1_CIS: Attagene CIS-FACTORIAL HepG2 Assay for human Nuclear Receptor Subfamily 1 Group H Member 4 (NR1H4), IR1 submotif (AID 2282946); settings: IR1 reporter transcription, actives raise or lower the signal
Summary of the method: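 HepG2 cells transiently transfected with multiple cis-promoter-driven reporter units to measure endogenous transcription factor activity; 24 h exposure. Reporter mRNA read by RT-PCR, FAM labelling, HpaI digestion and capillary electrophoresis. Bidirectional fit versus DMSO.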

[2] = ATG_ISRE_CIS: Attagene CIS-FACTORIAL HepG2 Assay for human Interferon Regulatory Factor 1 (IRF1) binding to an Interferon-Stimulated Response Element (ISRE) (AID 2282948); settings: HepG2 ISRE cis-reporter (Attagene), mRNA transcription readout; actives raise or lower the signal
Summary of the method: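 Transfected HepG2 (multiple reporter transcription units, cis elements) dosed 24 h. RNA → oligo(dT) RT → PCR → 6-FAM primer extension → HpaI → CE. DMSO = negative control/baseline.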

[3] = ATG_M_32_CIS: Attagene CIS-FACTORIAL HepG2 Assay for M32 Transcription Factor (Internal Marker) (AID 2282949); settings: HepG2 Attagene cis-factorial M32 reporter, mRNA; actives raise or lower the signal;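 note: background control marker of the multiplexed CIS panel rather than a real target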
Summary of the method: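 HepG2 cells transiently transfected with multiplexed cis-regulated reporter units, dosed 24 h. Reporter mRNA quantified by RT-PCR, 6-FAM labelling, HpaI digestion and capillary electrophoresis; bidirectional fit vs DMSO.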

[4] = ATG_M_06_CIS: Attagene CIS-FACTORIAL HepG2 Assay for M06 Transcription Factor (Internal Marker) (AID 2282950); settings: HepG2 Attagene CIS-FACTORIAL M06 internal marker reporter; actives raise or lower the signal
Summary of the method: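 Fluorescence-labelled RT-PCR products from cis-promoter reporter units, cut with HpaI and resolved by capillary electrophoresis, give the signal. Cells are human HepG2, dosed for 24 h. Serves as background control, fitted relative to DMSO.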

[5] = target: Hypoxia-inducible factor 1-alpha (Homo sapiens) (UniProt Q16665); assay: ATG_HIF1a_CIS: Attagene CIS-FACTORIAL HepG2 Assay for human Hypoxia Inducible Factor 1 (HIF1A) (AID 2282951); settings: HepG2 Attagene cis-factorial HIF1a reporter transcription; actives raise or lower the signal
Summary of the method: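 After 24 h chemical exposure of reporter-transfected HepG2 cells, reporter cDNA was PCR-amplified, labelled by 6-FAM primer extension (2 min 95 C, 20 s 68 C, 10 min 72 C), HpaI-cut (2 h, 37 C) and analysed by CE.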

[6] = target: Hepatocyte nuclear factor 6 (Homo sapiens) (UniProt Q9UBC0); assay: ATG_HNF6_CIS: Attagene CIS-FACTORIAL HepG2 Assay for human Hepatocyte Nuclear Factor 6 (HNF6) (AID 2282952); settings: HepG2 Attagene cis-factorial HNF6 reporter transcription; actives raise or lower the signal
Summary of the method: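 HepG2, transient MRTU transfection (cis promoters); 24 h chemical exposure; total RNA → oligo(dT) RT → PCR → 6-FAM labelling → HpaI cut → CE; bidirectional fit vs DMSO.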

[7] = target: Heat shock factor protein 1 (Homo sapiens) (UniProt Q00613); assay: ATG_HSE_CIS: Attagene CIS-FACTORIAL HepG2 Assay for human Heat Shock Transcription Factor 1 (HSE) (AID 2282953); settings: HepG2 HSE cis-reporter, Attagene RNA transcription; actives raise or lower the signal
Summary of the method: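 After a 24 h incubation with test chemical, transfected HepG2 cells were harvested for RNA; reporter transcripts were measured by RT-PCR and capillary electrophoresis. Values reflect gain or loss of signal relative to DMSO.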

[8] = ATG_MRE_CIS: Attagene CIS-FACTORIAL HepG2 Assay for human Metal Responsive Element (MRE) (AID 2282954); settings: HepG2 MRE cis-reporter transcription, Attagene multiplex; actives raise or lower the signal
Summary of the method: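 HepG2 cells transiently transfected with cis-element-driven reporter units; mRNA measured 24 h after dosing. Reporter transcripts quantified by RT-PCR, FAM labelling, HpaI digestion and capillary electrophoresis; bidirectional fit versus DMSO.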

[9] = ATG_PBREM_CIS: Attagene CIS-FACTORIAL HepG2 Assay for human Phenobarbital-responsive Enhancer Module (PBREM) (AID 2282955); settings: HepG2 PBREM cis-reporter, Attagene multiplexed transcription; actives raise or lower the signal
Summary of the method: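 Measures endogenous factor action on a phenobarbital-responsive enhancer module. HepG2 transiently carrying cis reporters, 24 h treatment, mRNA read-out by RT-PCR plus capillary electrophoresis.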

[10] = target: Paired box protein Pax-6 (Homo sapiens) (UniProt P26367); assay: ATG_Pax6_CIS: Attagene CIS-FACTORIAL HepG2 Assay for human Paired Box 6 (PAX6) (AID 2282956); settings: HepG2 CIS-FACTORIAL PAX6 reporter transcription, RNA readout; actives raise or lower the signal
Summary of the method: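 Transient MRTU transfection of HepG2 → compound exposure 24 h → TriZol RNA, oligo(dT) RT → PCR, 6-FAM primer extension, HpaI cut → capillary electrophoresis; activity fitted both directions against DMSO.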

[11] = ATG_PXRE_CIS: Attagene CIS-FACTORIAL HepG2 Assay for human Pregnane X Receptor Element (PXRE) (AID 2282957); settings: HepG2 Attagene CIS-FACTORIAL PXRE reporter, mRNA; actives raise or lower the signal
Summary of the method: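 Transfect HepG2 with MRTUs (cis promoter elements); dose chemical, incubate 24 h; isolate RNA, RT with oligo(dT), PCR, 6-FAM label, HpaI cut, CE. Gain/loss fit vs DMSO.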

[12] = ATG_PPRE_CIS: Attagene CIS-FACTORIAL HepG2 Assay for human Peroxisome Proliferator-activated Response Element (PPRE) (AID 2282958); settings: HepG2 PPRE cis-element reporter, Attagene transcription factor profiling; actives raise or lower the signal
Summary of the method: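 PPRE activity in HepG2: transient cis-reporter transfection, 24 h compound incubation, reporter mRNA by RT-PCR and CE fluorescence; gain/loss fitted against DMSO.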

[13] = ATG_RORE_CIS: Attagene CIS-FACTORIAL HepG2 Assay for human RAR-related Orphan Receptor Element (RORE) (AID 2282959); settings: HepG2 Attagene cis-factorial RORE reporter, mRNA; actives raise or lower the signal
Summary of the method: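 A 24-hour exposure of transfected HepG2 hepatoma cells precedes RNA isolation and reporter RT-PCR. Labeled products are digested with HpaI and resolved by capillary electrophoresis, with gain or loss of signal scored relative to DMSO.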

[14] = ATG_Sox_CIS: Attagene CIS-FACTORIAL HepG2 Assay for human SRY-box transcription factor (SOX) (AID 2282960); settings: HepG2 Attagene cis-factorial SOX reporter, mRNA; actives raise or lower the signal
Summary of the method: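 HepG2, cis reporter units, 24 h exposure. Reporter mRNA: RT-PCR → FAM labelling → HpaI → CE fluorescence. Bidirectional fit vs DMSO.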

[15] = target: Transcription factor Sp1 (Homo sapiens) (UniProt P08047); assay: ATG_Sp1_CIS: Attagene CIS-FACTORIAL HepG2 Assay for human Specificity Protein 1 (Sp1) (AID 2282961); settings: HepG2 Sp1 cis-reporter transcription, actives raise or lower the signal
Summary of the method: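 Liver-derived HepG2 cells, cis-element reporter library, 24 h treatment; RNA isolated, cDNA amplified with reporter-specific primers, FAM-labeled fragments sized on capillary analyzer. DMSO baseline, bidirectional curve fit.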

[16] = ATG_SREBP_CIS: Attagene CIS-FACTORIAL HepG2 Assay for human Sterol Regulatory Element Binding (SREBP) (AID 2282962); settings: HepG2 Attagene cis-factorial SREBP reporter, mRNA; actives raise or lower the signal
Summary of the method: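 Transfected HepG2 (cis-regulated reporter library, endogenous TFs) → compound 24 h → total RNA → oligo(dT) RT → reporter-specific PCR → FAM primer extension, HpaI cut → CE fluorescence. Fit bidirectional vs DMSO.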

[17] = target: Signal transducer and activator of transcription 3 (Homo sapiens) (UniProt P40763); assay: ATG_STAT3_CIS: Attagene CIS-FACTORIAL HepG2 Assay for human Signal Transducer and Activator of Transcription 3 (STAT3) (AID 2282963); settings: HepG2, Attagene cis-factorial STAT3 reporter transcription; actives raise or lower the signal
Summary of the method: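 HepG2 cells transiently transfected with multiple cis-element-driven reporter units report endogenous transcription factor activity. After 24 h compound exposure, reporter mRNA is measured by RT-PCR, 6-FAM labelling, HpaI digestion and capillary electrophoresis. Fitted bidirectionally versus DMSO.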

[18] = ATG_TA_CIS: Attagene CIS-FACTORIAL HepG2 Assay for human TA Basal Promoter (AID 2282964); settings: HepG2 Attagene CIS-factorial TA basal promoter reporter; actives raise or lower the signal
Summary of the method: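 Multiplexed mRNA reporter assay, HepG2, 24 h. Reporter cDNA amplified, 6-FAM primer-extended, HpaI-cut, CE-sized; DMSO = negative control and baseline.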

[19] = ATG_TCF_b_cat_CIS: Attagene CIS-FACTORIAL HepG2 Assay for human T-Cell-Factor with beta-catenin (TCF/b-cat) (AID 2282965); settings: HepG2 TCF/beta-catenin cis-reporter transcription, actives raise or lower the signal
Summary of the method: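 HepG2 cells transiently transfected with cis-promoter-driven multiplexed reporter units; reporter mRNA measured 24 h after dosing by RT-PCR, FAM labelling, HpaI digestion and capillary electrophoresis. Bidirectional fitting relative to DMSO baseline.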

[20] = ATG_GRE_CIS: Attagene CIS-FACTORIAL HepG2 Assay for human Glucocorticoid Response Elements (GRE) (AID 2282947); settings: HepG2 GRE cis-reporter, Attagene multiplex mRNA; actives raise or lower the signal
Summary of the method: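 Transiently transfected HepG2 cells carrying GRE cis-reporter units (endogenous TF activity) dosed 24 h; reporter mRNA quantified by RT-PCR, 6-FAM labelling, HpaI digestion and capillary electrophoresis. Bidirectional fit versus DMSO baseline.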

Measured: AC50

Hypoxia-inducible factor 1-alpha (Homo sapiens), sequence (Q16665 whole entry, looked up): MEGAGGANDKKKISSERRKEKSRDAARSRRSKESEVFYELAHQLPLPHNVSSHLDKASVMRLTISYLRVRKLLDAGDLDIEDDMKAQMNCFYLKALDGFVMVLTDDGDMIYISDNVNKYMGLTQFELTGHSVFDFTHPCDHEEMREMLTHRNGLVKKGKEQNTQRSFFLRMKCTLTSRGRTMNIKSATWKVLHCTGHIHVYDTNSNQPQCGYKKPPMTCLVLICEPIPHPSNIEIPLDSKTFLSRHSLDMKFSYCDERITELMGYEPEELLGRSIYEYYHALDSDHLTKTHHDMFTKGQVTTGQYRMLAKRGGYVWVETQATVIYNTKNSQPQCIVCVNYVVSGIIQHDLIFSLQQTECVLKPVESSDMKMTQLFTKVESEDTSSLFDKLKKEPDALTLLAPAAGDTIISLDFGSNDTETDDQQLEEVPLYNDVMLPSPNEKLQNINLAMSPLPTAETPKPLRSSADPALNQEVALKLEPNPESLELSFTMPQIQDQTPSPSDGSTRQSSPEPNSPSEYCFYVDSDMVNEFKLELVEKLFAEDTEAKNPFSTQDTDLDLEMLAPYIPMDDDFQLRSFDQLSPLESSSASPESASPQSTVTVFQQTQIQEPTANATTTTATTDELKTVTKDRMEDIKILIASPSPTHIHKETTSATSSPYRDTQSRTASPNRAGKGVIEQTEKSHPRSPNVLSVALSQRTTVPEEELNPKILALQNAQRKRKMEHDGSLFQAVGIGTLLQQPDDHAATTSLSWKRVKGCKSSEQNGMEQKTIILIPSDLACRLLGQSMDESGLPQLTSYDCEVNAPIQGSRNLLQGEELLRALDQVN
Heat shock factor protein 1 (Homo sapiens), sequence (Q00613 whole entry, looked up): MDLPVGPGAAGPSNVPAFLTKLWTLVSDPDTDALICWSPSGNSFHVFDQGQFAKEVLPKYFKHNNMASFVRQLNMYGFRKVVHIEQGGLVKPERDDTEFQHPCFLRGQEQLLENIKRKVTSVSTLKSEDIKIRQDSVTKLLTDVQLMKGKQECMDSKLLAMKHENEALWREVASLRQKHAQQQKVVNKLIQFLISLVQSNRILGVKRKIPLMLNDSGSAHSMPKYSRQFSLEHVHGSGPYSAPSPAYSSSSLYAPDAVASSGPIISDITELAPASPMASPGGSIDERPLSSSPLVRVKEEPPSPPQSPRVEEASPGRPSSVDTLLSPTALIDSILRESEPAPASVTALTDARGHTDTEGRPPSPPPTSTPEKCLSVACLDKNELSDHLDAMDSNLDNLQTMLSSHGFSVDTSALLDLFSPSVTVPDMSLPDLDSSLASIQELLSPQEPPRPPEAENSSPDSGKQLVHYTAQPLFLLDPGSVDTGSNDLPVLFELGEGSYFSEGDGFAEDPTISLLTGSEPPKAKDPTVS
Bile acid receptor (Homo sapiens), sequence (Q96RI1 whole entry, looked up): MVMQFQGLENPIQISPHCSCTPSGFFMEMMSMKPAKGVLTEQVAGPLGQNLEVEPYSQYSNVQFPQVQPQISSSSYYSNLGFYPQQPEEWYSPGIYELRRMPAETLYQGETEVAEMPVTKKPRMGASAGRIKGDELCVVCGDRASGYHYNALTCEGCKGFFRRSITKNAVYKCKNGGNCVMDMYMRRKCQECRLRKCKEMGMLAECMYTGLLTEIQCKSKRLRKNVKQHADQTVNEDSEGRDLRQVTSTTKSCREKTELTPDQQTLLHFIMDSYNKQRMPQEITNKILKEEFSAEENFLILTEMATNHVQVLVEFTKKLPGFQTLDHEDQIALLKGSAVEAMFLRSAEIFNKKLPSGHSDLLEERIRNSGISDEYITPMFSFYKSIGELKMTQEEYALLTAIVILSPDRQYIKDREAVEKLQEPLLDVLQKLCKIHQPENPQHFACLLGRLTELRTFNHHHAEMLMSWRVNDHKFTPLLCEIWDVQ
Transcription factor Sp1 (Homo sapiens), sequence (P08047 whole entry, looked up, the tested form may be a part): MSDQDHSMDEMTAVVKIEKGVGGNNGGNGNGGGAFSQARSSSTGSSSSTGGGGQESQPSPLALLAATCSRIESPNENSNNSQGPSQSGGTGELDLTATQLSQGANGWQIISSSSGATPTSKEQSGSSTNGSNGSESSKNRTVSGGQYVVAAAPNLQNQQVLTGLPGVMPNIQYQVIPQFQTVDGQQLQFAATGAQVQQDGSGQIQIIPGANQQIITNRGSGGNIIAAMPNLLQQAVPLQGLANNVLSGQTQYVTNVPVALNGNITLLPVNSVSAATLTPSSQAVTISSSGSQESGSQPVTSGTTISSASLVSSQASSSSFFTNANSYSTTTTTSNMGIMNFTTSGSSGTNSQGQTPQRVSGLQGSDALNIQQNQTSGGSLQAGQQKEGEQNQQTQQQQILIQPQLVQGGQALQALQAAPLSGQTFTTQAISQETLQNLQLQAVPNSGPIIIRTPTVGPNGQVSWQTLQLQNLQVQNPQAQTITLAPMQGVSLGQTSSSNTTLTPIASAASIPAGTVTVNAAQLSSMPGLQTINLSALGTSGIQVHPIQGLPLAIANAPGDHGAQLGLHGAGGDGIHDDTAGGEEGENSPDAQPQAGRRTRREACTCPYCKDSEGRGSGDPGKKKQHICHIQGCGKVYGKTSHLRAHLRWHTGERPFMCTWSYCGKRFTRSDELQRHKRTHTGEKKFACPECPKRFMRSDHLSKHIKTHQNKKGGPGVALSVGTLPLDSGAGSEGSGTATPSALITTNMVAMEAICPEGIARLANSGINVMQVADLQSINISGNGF
Paired box protein Pax-6 (Homo sapiens), sequence (P26367 whole entry, looked up): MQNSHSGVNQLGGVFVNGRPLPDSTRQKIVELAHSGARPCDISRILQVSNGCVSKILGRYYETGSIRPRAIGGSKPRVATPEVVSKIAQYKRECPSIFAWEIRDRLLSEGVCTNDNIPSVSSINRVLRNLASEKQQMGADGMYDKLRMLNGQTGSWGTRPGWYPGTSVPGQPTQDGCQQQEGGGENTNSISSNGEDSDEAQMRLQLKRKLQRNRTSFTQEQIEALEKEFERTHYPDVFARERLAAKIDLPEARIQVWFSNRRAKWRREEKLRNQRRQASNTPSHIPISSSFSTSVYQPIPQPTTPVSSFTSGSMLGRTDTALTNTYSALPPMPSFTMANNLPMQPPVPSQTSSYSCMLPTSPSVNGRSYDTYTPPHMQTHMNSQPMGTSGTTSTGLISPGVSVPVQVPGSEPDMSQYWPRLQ
Signal transducer and activator of transcription 3 (Homo sapiens), sequence (P40763 whole entry, looked up): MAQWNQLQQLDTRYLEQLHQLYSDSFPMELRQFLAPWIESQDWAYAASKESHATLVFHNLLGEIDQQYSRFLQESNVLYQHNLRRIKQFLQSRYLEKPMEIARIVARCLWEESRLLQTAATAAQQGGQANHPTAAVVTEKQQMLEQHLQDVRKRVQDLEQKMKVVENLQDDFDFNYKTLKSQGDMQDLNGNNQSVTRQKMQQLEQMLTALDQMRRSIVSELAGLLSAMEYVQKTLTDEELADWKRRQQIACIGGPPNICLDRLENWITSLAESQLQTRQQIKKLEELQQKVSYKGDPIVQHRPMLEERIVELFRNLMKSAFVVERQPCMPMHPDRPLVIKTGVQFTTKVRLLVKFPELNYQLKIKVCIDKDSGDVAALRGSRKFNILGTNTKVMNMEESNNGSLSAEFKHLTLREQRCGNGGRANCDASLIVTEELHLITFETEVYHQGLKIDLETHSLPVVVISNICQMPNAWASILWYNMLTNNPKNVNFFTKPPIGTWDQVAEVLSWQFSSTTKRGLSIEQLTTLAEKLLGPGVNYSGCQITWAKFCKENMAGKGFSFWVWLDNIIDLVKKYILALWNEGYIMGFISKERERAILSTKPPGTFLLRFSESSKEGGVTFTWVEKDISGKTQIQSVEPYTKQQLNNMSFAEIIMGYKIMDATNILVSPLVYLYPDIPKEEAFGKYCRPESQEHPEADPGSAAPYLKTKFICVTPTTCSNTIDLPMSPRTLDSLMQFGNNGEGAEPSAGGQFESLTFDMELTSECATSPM
Hepatocyte nuclear factor 6 (Homo sapiens), sequence (Q9UBC0 whole entry, looked up): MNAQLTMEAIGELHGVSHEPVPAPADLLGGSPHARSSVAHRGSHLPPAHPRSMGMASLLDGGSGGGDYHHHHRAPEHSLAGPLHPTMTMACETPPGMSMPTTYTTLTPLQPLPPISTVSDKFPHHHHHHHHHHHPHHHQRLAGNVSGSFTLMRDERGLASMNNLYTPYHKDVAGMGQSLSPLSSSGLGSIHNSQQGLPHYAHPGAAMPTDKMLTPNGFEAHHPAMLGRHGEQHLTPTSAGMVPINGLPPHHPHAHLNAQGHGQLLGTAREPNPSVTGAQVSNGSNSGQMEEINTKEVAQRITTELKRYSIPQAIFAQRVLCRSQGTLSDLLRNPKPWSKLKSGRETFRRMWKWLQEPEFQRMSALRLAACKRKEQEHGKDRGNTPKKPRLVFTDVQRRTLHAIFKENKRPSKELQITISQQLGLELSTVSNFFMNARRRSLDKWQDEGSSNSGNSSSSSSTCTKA

O=Nc1ccc(Nc2ccccc2)cc1
inactive: [3] | [4] | [12] | [13] | [17] | [18]
active: [1] 13.7 µM | [2] 25.4 µM | [5] 33.4 µM | [6] 25.2 µM | [7] 27.8 µM | [8] 20 µM | [9] 59.3 µM | [10] 33.4 µM | [11] 22.6 µM | [14] 47.6 µM | [15] 55 µM | [16] 33.4 µM | [19] 20.9 µM

CCCC/C=C\CCCCCCCCCC=O
not listed: [7] | [12] | [13] | [16] | [20]
inactive: all other assays above

NCCOCCO
active: [5] 30.2 µM
not listed: [9] | [11] | [12] | [20]
inactive: all other assays above

CC(C)(Oc1ccc(CCNC(=O)c2ccc(Cl)cc2)cc1)C(=O)O
not listed: [5] | [11] | [12] | [20]
inactive: all other assays above

COc1ccc(OC)c(OC)c1
not listed: [3] | [11] | [12] | [20]
inactive: all other assays above

CCCCO
not listed: [9] | [13] | [20]
inactive: all other assays above

CC(=O)[C@H]1CC[C@H]2[C@@H]3CC=C4C[C@@H](O)CC[C@]4(C)[C@H]3CC[C@]12C
active: [2] 36 µM | [11] 3.37 µM | [19] 52.8 µM
not listed: [12] | [20]
inactive: all other assays above

C=CC(=O)NCOCC(C)C
active: [11] 21 µM
not listed: [3] | [9] | [12] | [13] | [20]
inactive: all other assays above

O=C(O)c1snc(Cl)c1Cl
active: [2] 136 µM | [6] 153 µM | [7] 158 µM | [8] 161 µM | [10] 188 µM | [14] 173 µM | [19] 167 µM
not listed: [9] | [11] | [12] | [13] | [20]
inactive: all other assays above

CCCCc1ccc(N)cc1
active: [19] 28.2 µM
not listed: [1] | [12]
inactive: all other assays above

COCCOCCOCCOCCOCCO
not listed: [1]
inactive: all other assays above

CN(C)c1ccc(O)c2c1C[C@H]1C[C@H]3[C@H](N(C)C)C(=O)C(C(N)=O)=C(O)[C@@]3(O)C(=O)C1=C2O
not listed: [1] | [12] | [13] | [16]
inactive: all other assays above

O=C1OC2(c3cc(Br)c(O)c(Br)c3Oc3c2cc(Br)c(O)c3Br)c2c(Cl)c(Cl)c(Cl)c(Cl)c21
active: [8] 19.1 µM | [10] 62.2 µM | [11] 5.13 µM | [16] 17 µM | [19] 87.5 µM
not listed: [1] | [13]
inactive: all other assays above

C=COCCOCCOCCOC=C
not listed: [1] | [17]
inactive: all other assays above

CCCCC(CC)COCCC#N (centres undefined)
active: [11] 27.9 µM
not listed: [1] | [12]
inactive: all other assays above
